Shiga inhibitor: A qHTS for Small Molecule Inhibitors of Shiga Toxin; Vero cells, Shiga toxin protein synthesis inhibition reporter; inhibition, % at 38.7 µM; 290,000 compounds, 9.2% hits; AID 2315, 2010; in the data active = inhibition mostly above about 28%, no sharp cut-off; inactive = mostly below about 43%; note: 0% is about no effect
HCMV antiviral: qHTS Assay for inhibitors of the human cytomegalovirus (HCMV). HFF cells, HCMV-luciferase reporter, 72 h; stronger effect = lower value. activity change, negative = inhibition, % at 57.5 µM. 410,000 compounds, 4.5% hits. AID 1259415, 2018; in the data active = activity change below about -60%; inconclusive = no clear call, values can overlap the other calls; inactive = above about -39%; note: % is set by controls: 0 for no effect and ±100 for the full control effect
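Steps: HFFs plated, 16 h 37C; compounds added; HCMV-luciferase added to MOI 1 PFU/cell; 72 h 37C; OneGlo reagent, 5 min room temperature; luminescence read, normalized to controls.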
HCV inh: qHTS Assay for Inhibitors of Hepatitis C Virus (HCV). Potency, µM (series often up to 41.8 µM), for the others: top-dose activity change, negative = inhibition, most hits filed as inhibitors. Huh7.5.1 HCVcc-Cre infection, luciferase reporter, 44 h. AID 651820, 2012. 340,000 compounds, 3.4% hits; note: potency is the fitted concentration of half-maximal effect; % is set by controls: 0 for no effect and ±100 for the full control effect
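A cell-based infection assay in which seeded cells (1,000 per well) receive test compound after 4 h, are inoculated with HCVcc-Cre at approximately 0.5 moi, and are incubated 44 h before luminescence detection.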
Pf growth 96h: Primary qHTS for delayed death inhibitors of the malarial parasite plastid, 96 hour incubation; Potency, µM (top dose mostly 28.7 µM), for inactives: top-dose activity change, negative = inhibition, actives largely listed as inhibitors; P. falciparum luciferase reporter growth, 96 h; 320,000 compounds, 6.9% hits; note: potency is the fitted concentration of half-maximal effect; % is set by controls: 0 for no effect and ±100 for the full control effect
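96 h incubation, 37 C, 5% CO2, of luciferase-reporter P. falciparum-infected RBCs (2% hematocrit, 0.05% parasitemia final) with test compounds; endpoint luminescence.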
CHX counter: Cycloheximide Counterscreen for Small Molecule Inhibitors of Shiga Toxin | cell reporter, cycloheximide protein synthesis inhibition counterscreen | max response, % | 300,000 compounds, 12% hits; in the data active = max response mostly above about 13%, no sharp cut-off; inactive = mostly below about 14%; note: read at 38.3 µM for the half of the compounds with a filed dose; 0% is about no effect
Pf growth 48h: Primary qHTS for delayed death inhibitors of the malarial parasite plastid, 48 hour incubation | P. falciparum luciferase growth in erythrocytes, 48 h | 310,000 compounds, 5.9% hits | Potency, µM (series often up to 28.7 µM), for inactives: at the top dose activity change, negative = inhibition, actives largely listed as inhibitors; note: potency is the fitted concentration of half-maximal effect; % is set by controls: 0 for no effect and ±100 for the full control effect
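Luminescence readout; reporter = integrated firefly luciferase in P. falciparum. RBC culture at 2% hematocrit, 0.1% parasitemia final, 37 C/5% CO2; decreased signal taken as growth inhibition.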
Active calls of the source: *; ? = inconclusive; . = not tested or not shown; [ ] = dose if it differs, or a comment. An excerpt weighted towards active compounds, which were near 21% of everything screened. Unless noted, calls come from the whole dose curve; as a rule, active = well fitted inhibition curve with a large enough effect; inconclusive = small, poorly fitted or top-dose-only effect, or another doubt; inactive = no such curve, though single readings can be large or run the other way.

SMILES | Shiga inhibitor | HCMV antiviral | HCV inh | Pf growth 96h | CHX counter | Pf growth 48h
COc1ccc(CN2CCC(n3nccc3NC(=O)C3CC3)CC2)c(Cl)c1OC | -2.4 | -12.3 | -13.6% | 15.5% | -3.6 | 110.9%
CC(=O)c1ccc(NC(=O)c2ccc([N+](=O)[O-])o2)cc1 | 97.9* | -104.7* | ? | 3.4% | 33.7* | -10.6%
O=C(COc1ccc2c3c(c(=O)oc2c1)CCC3)NCC(O)c1ccccc1 (stereo unspecified) | 12.6 | -25.7 | -0.3% | 11.8% | 9.1 | 19.8%
CCOC(=O)C1CCN(C(=O)c2ccc(OCC(=O)Nc3cccc(C(F)(F)F)c3)cc2)CC1 | -3.9 | -26.4 | ? | -6.2% | -2.1 | ?
CCC(=O)N1CCc2cc(S(=O)(=O)CCC(=O)N3CCc4ccccc4C3)ccc21 | 12.4 | . | 7.2% | 11.7µM* | 5.4 | -24.3%
Cc1nnc(NC(=O)COc2ccccc2)s1 | -8.9 | -22.4 | 10.8% | 33.0% | 1.0 | .
O=C(COc1ccccc1)Nc1nc2c(s1)CCCC2 | 83.3* | 15.2 | -24.4% | -28.0% | 38.7* | 120.4%
Cc1noc(C)c1S(=O)(=O)NCCN1CCN(c2ccccc2)CC1 | -0.8 | 4.8 | 16.5% | 11.7µM* | -2.1 | 8.4%
Fc1ccc(CSc2ccc3nnc(-c4ccccn4)n3n2)cc1 | -6.3 | -38.7 | -2.5% | 3.29µM* | -3.3 | 3.7µM*
O=C1OC(c2ccccc2)=C/C1=C\N1CCOCC1 | -4.1 | 13.7 | -16.7% | 16.7% | 7.1 | 94.5%
CN(C(=O)COC(=O)c1cccc(S(=O)(=O)N2CCCCCC2)c1)C1CCS(=O)(=O)C1 (stereo unspecified) | . | 1.5 | -1.1% | 8.8% | . | -13.8%
O=c1cc(O)nc(SCc2ccccc2)n1-c1ccc(F)cc1 | -7.3 | -35.4 | 9.0% | ? | -3.1 | 2.94µM*
Cc1nc2ccccc2n1CC(=O)N1CC(=O)Nc2ccccc21 | -15.3 | -21.1 | 19.6% | -18.0% | -2.2 | -6.7%
CCN(c1ccccc1)S(=O)(=O)c1cccc(C(=O)NCC(c2cccs2)N2CCOCC2)c1 (stereo unspecified) | . | -28.6 | ? | ? | . | 14.7µM*
COc1cccc([C@@H]2Oc3ccc(OC)cc3C(=O)[C@H]2OC(=O)NCc2ccc3c(c2)OCO3)c1 | 83.7* | . | -2.6%[8.37 µM] | -104.4% | 63.6* | ?
Cc1ncoc1C(=O)NC1CC(C)(C)Cc2c1cnn2-c1ccc(F)cc1 (stereo unspecified) | 9.9 | -30.4 | 2.6% | -15.5% | 3.4 | -24.7%
COCC(=O)n1nc(-c2ccccc2)nc1NCc1cccs1 | 62.6* | 14.9 | 19.5% | 27.9% | 33.2* | 25.9%
Cc1ccc(S(=O)(=O)N2CCOCC2)cc1NC(=O)CSc1nnc2cc(C)c3ccccc3n12 | -2.8 | -63.3* | ? | 13.1µM* | -1.8 | 5.86µM*
Cc1cc(C=O)c(C)c2c1[nH]c1ccccc12 | . | -3.8 | -26.3% | . | . | .
CC(C)c1nn2c(=O)cc(O)nc2s1 | -8.5 | 39.3 | 23.9% | ? | 0.8 | 1.4%
Cc1cc2cc(CNC(=O)c3ccc(S(=O)(=O)N4CCCC4)cc3)ccc2n1C | 19.0 | -5.4 | -27.8% | 9.28µM* | -1.0 | ?
Cc1ccc(SC[C@H](CC(C)C)N2CCN(C)CCC2=O)cc1 | 83.8* | 76.1 | 3.7%[8.37 µM] | 19.7% | 38.1* | 32.1%
O=C(NNC(=S)NC(=O)c1ccccc1)c1cccnc1 | -4.0 | 33.4 | 10.0% | ? | -6.8 | ?
CCCCN(C)C(=S)Nc1ccc(Oc2ccccc2)cc1 | 12.1 | -9.0 | -0.4% | -13.2% | 21.8* | 0.5%
Cc1ccc(S(=O)(=O)c2c(Nc3cc(F)ccc3F)sc(C(=O)c3ccc(F)cc3)c2N)cc1 | . | -64.9* | . | . | . | .
COc1cccc(CC(=O)NC2CCCN(Cc3ccc(Cl)cc3)C2)c1 (stereo unspecified) | -9.4 | -5.6 | -13.1% | -24.1% | 3.0 | -14.6%
C=CCn1c2ccccc2c(=O)c2cc(C#Cc3cc(OC)cc(OC)c3)ccc21 | . | 8.1 | ? | ? | . | 11.7µM*
Cn1c(C=O)c(-c2ccc3c(c2)OCCO3)c2ccccc21 | . | ? | 15.8µM* | ? | . | ?
CN1CCN(C(=O)/C=C/c2ccc(Cl)cc2)CC1 | 33.3 | -35.5 | 10.6% | 8.6% | 24.5* | 51.2%
